Results from PubChem BioAssay AID2069 (Sanford-Burnham Center for Chemical Genomics, 2009).
Among all 1,200 compounds or so, about 210 (18%) were called active. The list is a sample of the results. Unmarked numbers belong to inactive results. No stated cut-off is given here; in the data, active means inhibition above about 30%; inactive means the rest.

Test: fluorescence readout artefact check – biochemical, HTRF, uHTS, artefact control for SUMOylation inhibitor project, confirmation (AID 2069)
Details: HTRF interference counterscreen, at 35 µM, stronger effect = higher value

SMILES | inhibition
CN(CCC#N)C(=O)COC(=O)c1c2c(nc3ccccc13)/C(=C/c1ccco1)CC2 | 36.5% (active)
O=[N+]([O-])c1c(NCCCO)cc(Sc2nc3ccccc3s2)c2nonc12 | 3.25%
CCOC(=O)c1c(C)oc2c1c(C=NCCC(=O)O)c(O)c1ccccc12 | -7.35%
Cc1ccc(N2CCN(Cc3ccccc3)CC2=O)c(C)c1 | -6.45%
CCOC(=O)C1CC(=O)c2cc(OC)c(OC)cc2C1 (stereo not given) | -1.1%
O=[N+]([O-])c1ccc(-c2ccc(C=Nc3cccc4ccccc34)o2)cc1 | 11.9%
O=C(Nc1ccc2oc(-c3cccc4ccccc34)nc2c1)c1ncn[nH]1 | 16.2%
CC(=O)Nc1ccc(NC2=C/C(=N/S(=O)(=O)c3cccs3)c3ccccc3C2=O)cc1 | -7.75%
COc1cccc(/C=C2/SC(=S)N(CC(=O)NNC(=O)c3ccccc3O)C2=O)c1 | -13%
CN(C)S(=O)(=O)c1cccc(-c2nn(-c3ccccc3)cc2/C=C2\SC(=S)NC2=O)c1 | -4%
CCOc1cc(/C=C2\C(=O)N(c3ccc(C(N)=O)cc3)N=C2C)ccc1OC(=O)c1cccs1 | -9.6%
N#Cc1c(-c2ccccc2)nc(SCC(=O)N2c3ccccc3Sc3ccccc32)[nH]c1=O | 15.3%
Cc1ccc(S(=O)(=O)NNC(=S)Nc2c(Cl)cccc2Cl)cc1 | -4.65%
COc1ccccc1-n1cnc2c(c1=O)c1nc3ccccc3nc1n2-c1ccc(C)c(C)c1 | 2%
COc1ccc2nc(/C(C#N)=C\c3ccc(C(=O)O)cc3)[nH]c2c1 | 47.6% (active)
O=C(/C=C/c1cccs1)Nc1scc(-c2ccccc2)c1C(=O)O | 26.6%
Cc1ccc(C2=NN(C(=O)CCC(=O)O)C(c3cn(-c4ccccc4)nc3-c3ccc(C)cc3)C2)cc1 (stereo not given) | 23.6%
O=C1NNC(c2ccccc2)=N/C1=C\c1ccccc1Cl | -7.9%
Cc1ccc2oc(-c3ccc(C)c(NC(=O)Cc4cccs4)c3)nc2c1 | 22.6%
COc1ccc(/C=C(\C#N)C(=O)OCC(=O)NCc2ccccc2Cl)cc1 | 6.4%

SMILES | inhibition
CC(O)C(=O)N/N=C/c1cccc(Cl)c1Cl (stereo not given) | -5.5%
Cc1ccc(NC(=O)CN2C(=O)S/C(=C\c3cc(Cl)c(OCC(=O)O)c(Cl)c3)C2=O)cc1 | 19.7%
CCCS(=O)(=O)c1c(S(=O)(=O)CCC)c2c(N)cccn2c1C(=O)c1ccc(Br)cc1 | 6.7%
COc1ccccc1/C=C/C=c1\sc2nc(=O)c(Cc3ccccc3)nn2c1=O | 0.1%
CCOC(=O)Cn1c2ccc(OC)cc2c2nc3ccccc3nc21 | 53.6% (active)
COc1ccc(-c2nc3ccc([N+](=O)[O-])cc3[nH]2)cc1 | 23.2%
O=C(N/N=C/c1ccc(-c2cccc([N+](=O)[O-])c2)o1)c1ccccc1O | 2.3%
O=[N+]([O-])c1cccc(C=Nc2cccc3ccccc23)c1O | 29.6%
CN(NC(=O)c1ccc(Cl)cc1)c1ncc(C(F)(F)F)cc1Cl | 4.95%
COc1cc2c(-c3ccc(O)cc3)nc3c(c(C)nn3-c3ccccc3)c2cc1OC | 9.45%
O=S(=O)(Nc1ccc(O)c2ccccc12)c1cccs1 | -16.9%
CCOC(=O)N1CCN(C2=C(NS(=O)(=O)c3ccc(C)cc3)C(=O)c3ccccc3C2=O)CC1 | -12.7%
COc1cc2c(ccc3cc(OC)c(OC)c(O)c32)cc1O | 24.2%
COc1cc(O)c(NC(C)=O)c2nonc12 | 6.2%
COc1ccc(S(=O)(=O)C(C#N)c2nc3ccccc3nc2N2CCCC(C)C2)cc1 (stereo not given) | 13.2%
Cc1oc2c(c(C)cc3oc(=O)c(CC(=O)N[C@@H](C)C(=O)O)c(C)c32)c1C | 53.8% (active)
Cc1ccc(-n2nc3ccc(N)cc3n2)c(C)c1 | 59.3% (active)
CC(=O)C1C(=O)C=C(c2ccco2)CC1c1ccccc1 (stereo not given) | 0.4%
CCOc1cc(/C=C2/C(=O)N(c3ccccc3)N=C2C)ccc1OC(=O)c1ccco1 | -12.2%
Cn1c(C(=O)N2CCN(C(=O)c3ccco3)CC2)cc2c(=O)n3ccccc3nc21 | 57.9% (active)

SMILES | inhibition
CCOc1cc2c(C#N)c(N3CCOCC3)nc(N)c2c(N)n1 | 51.2% (active)
NC(=O)C1CCN(C2=C(NS(=O)(=O)c3ccccc3)C(=O)c3ccccc3C2=O)CC1 | -13.8%
C=CCn1c(NC(=O)c2ccccc2Cl)c(C#N)c2nc3ccccc3nc21 | 28.9%
Cc1ccc(NC(=O)c2ccccc2OCC(=O)Nc2cccc(Cl)c2C)nc1 | 7.7%
COCCNC(=S)Nc1ccc2nsnc2c1 | -1.2%
O=c1[nH]cc(I)cc1I | -3.65%
CC1=NN(c2ccc(Cl)cc2)C(=O)C1C(c1ccccc1O)c1c(C)[nH]n(-c2ccc(Cl)cc2)c1=O (stereo not given) | -12.7%
O=c1c2cc(N3CCOCC3)ccc2[nH]c(=S)n1Cc1ccccn1 | 56.3% (active)
COc1ccccc1C(=O)Nc1ccc(-c2nnn(CC(=O)NCc3ccco3)n2)cc1 | 13.7%
Cc1oc2c(c1C(=O)O)C(=O)c1ccccc1C2=O | -5.95%
CCOC(=O)N1CCc2c(sc3c2c(=O)n(Cc2ccccc2)c(=O)n3CC(=O)NCCOC)C1 | -6.7%
O=C1/C(=C/c2ccco2)Oc2c1ccc(O)c2CN1CCCCC1 | 37.6% (active)
O=C(c1csc(Nc2cccc3ccccc23)n1)N1CCCC1 | 23.1%
Cc1[nH][nH]c(=O)c1C(c1c(C)[nH][nH]c1=O)c1cn(Cc2cccc3ccccc23)c2ccccc12 | -32.7%
O=S(=O)(c1ccc2nc(-c3ccco3)c(-c3ccco3)nc2c1)N1CCOCC1 | 30.4% (active)
COc1cc2c(C#N)c(N3CCN(C)CC3)nc(N)c2c(N)n1 | 43.2% (active)
COC(=O)/C(=C\Nc1ccc(Cl)cc1Cl)NC(=O)c1ccc(OC)cc1 | 0.3%
CC(=O)c1ccc(NC(=O)Nc2cccnc2)cc1 | 41.8% (active)
S=C(Nc1ccc(Cl)cc1)Nc1cccc2cnccc12 | 1.3%
Cc1c(Br)c(O)c(Br)c2sc(=O)oc12 | -25.6%
